Screening results (PubChem)
HttQ103 aggreg: mutant huntingtin aggregation inhibition; PC12 HttQ103-GFP aggregates, Acumen cytometry, 40 h; Potency, µM (doses to about 46.1 µM), actives largely listed as inhibitors; hit rate 1.1% among 220,000; AID 1688; further: nearly all actives have a fitted effect of over 60% in size
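Huntingtin Q103 exon 1–GFP aggregates in induced PC12 cells (100 nM tebufenozide) were quantified by cytometry from lysates, with compounds dosed in titration.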
HPGD block: blocks human HPGD enzyme activity | P15428 | purified HPGD, NADH fluorescence kinetic, PGE2 substrate | Potency, µM, actives largely listed as inhibitors | hit rate 4.3% among 150,000 | AID 894; active means well fitted inhibition curve with a large enough effect, not every such curve was filed as active; inconclusive means small, poorly fitted or top-dose-only effect, or another doubt; inactive means no such curve, though single readings can be large or run the other way
Target sequence (P15428 whole entry, looked up): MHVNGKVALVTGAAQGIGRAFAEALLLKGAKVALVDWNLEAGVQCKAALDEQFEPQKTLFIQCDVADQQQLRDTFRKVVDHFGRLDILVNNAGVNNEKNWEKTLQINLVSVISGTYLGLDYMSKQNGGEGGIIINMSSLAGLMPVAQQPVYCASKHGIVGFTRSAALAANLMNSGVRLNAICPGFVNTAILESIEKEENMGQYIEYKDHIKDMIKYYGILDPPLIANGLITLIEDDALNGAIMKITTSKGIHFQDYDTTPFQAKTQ
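NADH formation kinetics: reaction with 30 uM PGE2 and 1 mM NAD+ (final), 20 nM enzyme, Tris-HCl pH 8 with Tween 20, after 15 min compound preincubation at room temperature. Fluorescence change, last versus first of five reads.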
IMPase inh: cell-permeable inhibitors of inositol monophosphatase (IMPase); CHO-M1 cells, IP1 accumulation, HTRF TR-FRET ratio; inhibition (IP1 accumulation), % at 46.1 µM; 120,000 tested, under 10 active; AID 901; active means well fitted curve in the direction sought with a large enough effect in the signal ratio, not every such curve was filed as active; inconclusive means small, poorly fitted or top-dose-only effect, or a change in a side signal; inactive means no such curve, though single readings can be large or run the other way; the % refers to the signal ratio;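 further: cells stimulated with carbachol in lithium chloride buffer; higher means more IMPase inhibition seen as more IP1 and lower FRET ratio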
Target sequence (P97697 whole entry, looked up): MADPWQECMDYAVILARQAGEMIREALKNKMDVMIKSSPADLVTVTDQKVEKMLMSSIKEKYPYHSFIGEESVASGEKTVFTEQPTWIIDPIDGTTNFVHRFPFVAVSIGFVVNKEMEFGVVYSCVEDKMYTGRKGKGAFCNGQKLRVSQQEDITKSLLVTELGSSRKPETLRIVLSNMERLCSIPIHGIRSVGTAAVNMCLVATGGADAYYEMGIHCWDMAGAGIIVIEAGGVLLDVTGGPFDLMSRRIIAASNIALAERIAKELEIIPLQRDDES
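In this qHTS, compounds (final up to 46 uM) act on CHO-M1 cells that are then activated through the M1 receptor with carbachol, in pH 7.4 buffer containing 50 mM LiCl, for 30 min. IP1 accumulation is quantified by the IP-One immunoassay.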
HTT ATP protect: protects HTT-Q103 PC12 cells, measured by ATP; Potency, µM (highest dose often 56.4 µM), actives largely listed as activators; PC12 HTT-Q103 induced, cytoprotection, ATP luminescence, 40 h; hit rate 0.14% among 230,000; further: nearly all actives have a fitted effect of over 45% in size
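Huntington model: PC12 line, ecdysone-inducible HTTQ103 exon1–GFP, tebufenozide 100 nM. Test articles in a dose series. Endpoint luminescence from cellular ATP.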
IMPase Li cell: IMPase inhibition in cells with lithium potentiation; CHO-M1 cells, IP1 TR-FRET (IP-One), carbachol + lithium; Potency, µM (doses to about 59.4 µM), most hits filed as inhibitors; hit rate 0.35% among 210,000;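 further: IP1 builds up when IMPase is blocked and the TR-FRET signal falls; nearly all actives have a fitted effect of over 50% in size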
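CHO-M1, 2000 cells/well, 16–30 h culture; cpd + low Li+, 30 min 37C; lysis with d2-IP1/Eu-anti-IP1 Ab, 10 min RT; TR-FRET 665/620 ratio and 620 channel; AC50 via Hill.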
ALDH1A1 inh: blocks purified human ALDH1A1 activity; AID 1030; Purified ALDH1A1, NADH fluorescence, propionaldehyde substrate; Potency, µM (highest dose often 75.3 µM), most hits filed as inhibitors; hit rate 7.3% among 220,000; P00352; active means well fitted inhibition curve with a large enough effect, not every such curve was filed as active; inconclusive means small, poorly fitted or top-dose-only effect, or another doubt; inactive means no such curve, though single readings can be large or run the other way
Large screens that a line does not name were inactive. Only some compounds are listed: those with a hit (about 9.4% of all), similar ones and a draw of the others. Unless noted, the call rests on the fitted dose curve; in most records, active means well fitted curve in the direction sought with a large enough effect; inconclusive means small, poorly fitted or top-dose-only effect, or another doubt; inactive means no such curve, though single readings can be large; an effect the other way counts as inactive or inconclusive.

COc1ccc(NC(=O)CSc2nnc(Cc3cccn3C)n2-c2ccc(F)cc2)cc1OC	ALDH1A1 inh 25.1µM
O=C(Nc1ccc(F)c([N+](=O)[O-])c1)C(=O)c1c(O)[nH]c2ccccc12	ALDH1A1 inh 13µM (no result: HPGD block, IMPase inh, HTT ATP protect)
Cc1cc(=O)oc2cc(O)c(CN(C)CC(=O)O)cc12	HPGD block inconclusive, ALDH1A1 inh inconclusive (no result: HttQ103 aggreg, IMPase inh)
CCN(CC)c1ccc(/C=N/NC(=O)c2ccc([N+](=O)[O-])cc2)cc1	ALDH1A1 inh 28µM (no result: HPGD block, IMPase inh)
O=C1NC(c2ccc(Cl)cc2)Nc2ccccc21 (stereo not drawn)	ALDH1A1 inh inconclusive (no result: HPGD block, IMPase inh)
c1cncc(CNCc2cccnc2)c1	none (no result: HttQ103 aggreg, IMPase inh)
Clc1ccc(Cl)c(Nc2ccnc(SCc3ccccc3)n2)c1	none (no result: HttQ103 aggreg, IMPase inh)
CN=C1SC(C(=O)Nc2ccccc2Cl)CC(=O)N1c1ccc(OC(F)(F)Cl)cc1 (stereo not drawn)	HTT ATP protect inconclusive (no result: HPGD block, IMPase inh)
O=c1[nH]c(-c2ccccc2F)nc2c1sc(=S)n2Cc1ccccc1	HPGD block 10µM
COc1ccc(OCc2nc3c4c(-c5ccc(OC)cc5)c(-c5ccc(OC)cc5)oc4ncn3n2)cc1	none (no result: HttQ103 aggreg, HPGD block, HTT ATP protect, IMPase Li cell, ALDH1A1 inh)
O=C(NNC(=O)c1ccccc1[N+](=O)[O-])c1ccccc1[N+](=O)[O-]	ALDH1A1 inh 22µM (no result: HPGD block, IMPase inh)
Cc1cccc2cc(C#N)c(SCC(=O)NCc3cccs3)nc12	IMPase Li cell 7.9µM (no result: IMPase inh)
COc1ccc(Cn2nnnc2C(c2ccccc2Cl)N2CCN(C3CCCC3)CC2)cc1 (stereo not drawn)	none (no result: HPGD block, IMPase Li cell)
CC1CCCN(C2=C(NS(=O)(=O)c3ccc(Cl)cc3)C(=O)c3ccccc3C2=O)C1 (stereo not drawn)	ALDH1A1 inh 13µM (no result: IMPase inh)
CCc1ccccc1NC(=O)Cc1c(C(=O)O)[nH]c2ccc(Cl)cc12	none (no result: HttQ103 aggreg, HPGD block, HTT ATP protect, IMPase Li cell, ALDH1A1 inh)
O=C(Nc1cccnc1)c1noc2c1CCCC2	ALDH1A1 inh 22.4µM
COCCn1c(C23CC4CC(CC(C4)C2)C3)n[nH]c1=S	HPGD block 25µM
c1cncc(-c2nn3c(Cn4cnc5ccccc54)nnc3s2)c1	HPGD block 3.2µM, ALDH1A1 inh 1µM
CCOC(=O)N/N=C1/C[C@@H](O)[C@@H](O)[C@@H]2[C@@H]3C(=O)N(C(C)(C)C)C(=O)[C@H]3CC[C@H]12	HTT ATP protect inconclusive (no result: HttQ103 aggreg, HPGD block, IMPase inh, IMPase Li cell)
S=C(NCc1cccs1)Nc1cccc(Cl)c1	HPGD block 12.6µM
O=C(CCN1CCc2ccccc2CC1)c1ccc2c(c1)OCCO2	HttQ103 aggreg inconclusive, ALDH1A1 inh 0.11µM
O=C(CCCn1c(=O)[nH]c2ccsc2c1=O)N1CCCCC1	HPGD block 14µM
CC(Cc1ccccc1)C(=O)NCCc1c[nH]c2ccccc12 (stereo not drawn)	ALDH1A1 inh inconclusive (no result: HttQ103 aggreg, IMPase inh)
O=C(O)c1ccc(N/N=C/c2ccc(F)c(F)c2)cc1	none
S=C(c1ccc(Br)cc1)N1CCN(Cc2ccccc2)CC1	HPGD block 32µM, ALDH1A1 inh inconclusive
COc1cc(NS(=O)(=O)c2ccc(F)cc2)c(OC)cc1NC(C)=O	ALDH1A1 inh 7.9µM
C/C(=N\NC(=O)CCC(=O)Nc1ccc(C)c(C)c1)c1cccs1	none (no result: HttQ103 aggreg, HPGD block, IMPase inh, HTT ATP protect)
O=C(O)C1C2CCC(O2)C1C(=O)Nc1cccc(F)c1 (stereo not drawn)	none
COC(=O)c1ccc(CS(=O)(=O)c2ccccc2C)o1	HttQ103 aggreg inconclusive, ALDH1A1 inh 2.2µM
O=S(=O)(NCCNS(=O)(=O)c1cccs1)c1cccs1	none
CCc1nc2nc(C)cc(Nc3cc(C)ccc3C)n2n1	none (no result: HttQ103 aggreg, HPGD block, HTT ATP protect, IMPase Li cell, ALDH1A1 inh)
O=C1/C(=C\c2cccs2)CCC/C1=C/c1cccs1	none (no result: HPGD block, IMPase inh, IMPase Li cell, ALDH1A1 inh)
N[C@H]1[C@@H](C(=O)O)[C@H]2C=C[C@H]1C2	ALDH1A1 inh 0.5µM (no result: HttQ103 aggreg, IMPase inh)
COc1ccc(CCCc2n[nH]c(=S)o2)cc1C	ALDH1A1 inh 8.9µM (no result: HPGD block, IMPase inh)
